Source: the supplement of paper PMC9694430
Several values for one entry are separate records, joined by “and”; a condition that tells them apart may be missing. Equal entries are not always repeated.

System: LOC_OS03G50810-cb003
Assay: thermal shift delta Tm vs DMSO control; higher = stronger stabilization (binding)
Settings: 12.5 µM; protein concentration 2 µM
Summary of the method: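 Thermal shift values come from differential scanning fluorimetry on purified rice kinase domains made in E. coli, with melting temperatures obtained from Boltzmann fits. Samples of 19.5 μl held 2 μM kinase, 100 mM potassium phosphate pH 7.5, 150 mM NaCl, 10% glycerol, 5 × SYPRO Orange and compound in DMSO, and were heated from 25°C to 95°C at 0.05°C/s. Each shift is a triplicate mean relative to the DMSO-only protein sample.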
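Further: purified Escherichia coli-expressed rice kinase domain construct.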

Compound | thermal shift delta Tm
Cc1cnc(-c2cnc(NCCNc3ccc(C#N)cn3)nc2-c2ccc(Cl)cc2Cl)[nH]1 | 0.98 °C and 1.26 °C
CCN(CC)CCCCNc1ncc2cc(-c3cc(OC)cc(OC)c3)c(NC(=O)NC(C)(C)C)nc2n1 | 0.47 °C
Cn1cc(-c2ccc3nnc(C(F)(F)c4ccc5ncccc5c4)n3n2)cn1 | 0.22 °C
O=C(c1ccc(/C=C/c2n[nH]c3ccccc23)cc1)N1CCNCC1 | 4.42 °C
CN(C)C[C@@H]1CCn2cc(c3ccccc32)C2=C(C(=O)NC2=O)c2cn(c3ccccc23)CCO1 | 1.85 °C
CC1=C(C(=O)Nc2ccc3[nH]ncc3c2)C(c2ccc(F)cc2)NC(=O)N1 (centres undefined) | 0.64 °C
CCc1cc(Nc2nccc(-c3c(-c4ccc(OC)c(C(=O)Nc5c(F)cccc5F)c4)nc4ccccn34)n2)c(OC)cc1N1CCC(N2CCN(S(C)(=O)=O)CC2)CC1 | 0.2 °C
CNS(=O)(=O)Nc1nccc(Cc2c(C)c3ccc(Oc4ncccn4)cc3oc2=O)c1F | 0.57 °C
CCn1c(=O)c(-c2cc[nH]n2)cc2c(C)nc(N)nc21 | 0.28 °C
COc1cc(F)c(F)c(Nc2ccc(I)cc2F)c1NS(=O)(=O)C1(C[C@H](O)CO)CC1 [Refametinib (RDEA119, Bay 86-9766)] | 0.41 °C
Cc1cc(C(=O)NOCCO)c(Nc2ccc(I)cc2F)n(C)c1=O | -0.06 °C
O=C(c1cccc(Cl)c1F)N1CCN(Cc2cccc(Nc3nccs3)n2)CC1 | 1.09 °C
CC(C)n1nc(-c2ccc3oc(N)nc3c2)c2c(N)ncnc21 | 0.61 °C
C=CC(=O)Nc1cccc(Sc2nc(Nc3ccc(N4CCN(C)CC4)cc3)ncc2Cl)c1 | 4.92 °C
